# PubChem BioAssay (EPA / NIEHS)
# Active and inactive are the calls of the source. Rule for the calls: active = hit-call score of the fitted dose curve at least 0.9, where 1 is the maximum; inactive = score below 0.9.
# Read-out: ABC Transporter (ABCC3), ABCC3 (gene 8714)
# Experiment: LTEA_HepaRG_ABCC3: Life Technologies and Expression Analysis (LTEA) Assay for ABC Transporter (ABCC3) using HepaRG (AID 2283462)
# Conditions: mRNA level, 48 h; actives raise or lower the signal
# Procedure: LTEA_HepaRG is a cell based, multiplexed-readout assay that uses HepaRG, a human liver cell line, with measurements taken at 48 hours after chemical dosing on a 96-well plate.LTEA_HepaRG_ABCC3 is one of 102 assay component(s) measured in the LTEA HepaRG cell culture assay. It is a marker of NR mediated transport.Data from the assay component LTEA_HepaRG_ABCC3 was analyzed into 1 endpoint. This assay endpoint, LTEA_HepaRG_ABCC3, was analyzed with bidirectional fitting relative to DMSO as the negative control and baseline of activity. Using a type of inducible reporter, measures of mRNA induction for gain or loss-of-signal activity can be used to understand regulation of transcription factor activity. To generalize the intended target to other relatable targets, this assay endpoint is annotated to the transporter intended target family, where the subfamily is ABC transporter.
# A total of 1060 chemcials from the ToxCast library were tested in eight-point concentration-response experiments. Cell culture and cytotoxicity assays were conducted at Thermo Fisher Scientific's Custom Services facility (Madison, WI). A single lot of human HepaRG cells (Thermo Fisher Scientific, Frederick, MD) was used for the cell culture experiments. 96-well format collagen type I coated plates of human HepaRG cells were prepared using established methods. Briefly, cryopreserved HepaRG cells were thawed, plated at a density of approximately 100,000 cells/well in HepaRG Thaw, Plate, and General Purpose media (HPRG770, Thermo Fisher Scientific), and incubated for 48 hours. 0.5% DMSO was selected as vehicle control to balance the requisite need of DMSO in HepaRG cultures to maintain differentiation (for example, baseline metabolism, proportions of hepatocytes vs. cholangiocytes), while enabling further hepatic receptor pathway activation (for example, PXR and CAR) in response to chemical exposure. 48 hours after plating, the culture medium was replaced with HepaRG Serum-Free Incudtion Media. Cells were exposed to each test chemical in duplicate and maintained in CO2 incubators for another 48 hours. Chemical plates were thawed to room temperature and 200x concentrations of treatment groups were prepared. 8-point conentration-reponse curves were made with the highest exposure at 100 uM, followed by half-log dilutions, all in 0.5% DMSO. Each test plate contained variouse controls, induction positive controls (1mM phenobarbital), cytotoxicity positive controls ([…] aflatoxin B1), vehicle controls (0.5% DMSO), and total lysis controls (0.5% DMSO). Cell morphology images were taken using an Essen IncuCyte FLR automated microscope, with six 96-well plates imaged in about 24 minutes. Images were captured and exported and JPEG files. Spent culture media was transfered to black-well plates for the LDH assay, and remaining media was sorted at -80 C for later use. Cells were treated with RLT buffer and frozen until shipped for gene expression analysis. Total RNA was isolated from the cell suspension in 75 uL of Buffer RLT (Qiagen, Germantown, MD 20874) by Quintiles/Expression Analysis (Durham, NC) using a custom isolation procedure. Total RNA from each plate well was transferred to a preamplification plate. Fluidigm's 96.96 Dynamic ArrayTM (Fluidigm, Amsterdam, the Netherlands) technology was used for gene expression analyses by quantitative reverse transcription polymerase chain reaction (qRT-PCR, performed by Quintiles/Expression Analysis, Durham, NC)89. Standard TaqManTM Assays (Applied Biosystems/ThermoFisher Scientific, Foster City, CA) were used to assess the expression of 93 genes selected based on their selectivity and sensitivity to important hepatic receptors known to be modulated by environmental chemicals; importance in human hepatocyte functionality; and hepatotoxicity. […]
Structure (SMILES),outcome,AC50
CCCCCCCCCCCCOS(=O)(=O)O,inactive,
O=C1NS(=O)(=O)c2ccccc21,inactive,
O=C(CCCN1CCC(O)(c2ccc(Cl)cc2)CC1)c1ccc(F)cc1,,50 µM (active)
O=C(c1ccccc1)c1ccccc1,inactive,
CCC(C)c1ccccc1O (stereo unspecified),inactive,
CCCCCCCCCCCCCCC,inactive,
CCCCc1oc2ccccc2c1C(=O)c1cc(I)c(OCCN(CC)CC)c(I)c1,,22.4 µM (active)
CCCCC(CC)C(=O)O (stereo unspecified),inactive,
OCC(CO)(CBr)CBr,inactive,
CC(=O)Nc1ccc(O)cc1,inactive,
CN(Cc1cnc2nc(N)nc(N)c2n1)c1ccc(C(=O)N[C@@H](CCC(=O)O)C(=O)O)cc1,inactive,
CCCCC=O,inactive,
N=C(N)c1ccc(OCCCCCOc2ccc(C(=N)N)cc2)cc1,,3.46 µM (active)
CN(C)CCOC(c1ccccc1)c1ccccc1,inactive,
Cc1[nH]nc2c1N=C(c1ccccc1Cl)c1cc([N+](=O)[O-])ccc1N2,,3.26 µM (active)
CS(=O)(=O)c1ccc([C@@H](CC2CCCC2)C(=O)Nc2cnccn2)cc1Cl,inactive,
